Nrf2 ARE act: qHTS of Nrf2 Activators. AREc32 ARE-luciferase reporter (MCF7-derived line), luminescence, 24 h. Potency, µM (doses to about 46.1 µM), for inactives: top-dose activation, actives largely listed as activators. 0.31% of 410,000 active. AID 624171, 2012; note: % of control where 0% means no effect; nearly all actives have a fitted effect of over 65% in size
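Luminescent ARE reporter assay in AREc32_Fluc cells: overnight plating at 37 deg C, 24 hr compound incubation, Steady-Glo added, 30 min RT before reading.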
Nrf2 block: Nrf2 qHTS screen for inhibitors. A549 ARE-Fluc reporter, luciferase luminescence, 18-24 h. Potency, µM (doses to about 46 µM), without a hit: top-dose activity change, negative = inhibition, usual class: inhibitors. 2.1% of 360,000 active; note: % is set by controls: 0 for no effect and ±100 for the full control effect; nearly all actives have a fitted effect of over 60% in size
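Nrf2 activity is the BugLite luminescence, read 15 min after reagent at room temperature, following CellTiter-Fluor cytotoxicity readout (30 min, 37C). Compound titrations were applied for 18-24 h to 5000 A549 ARE_Fluc cells/well in 5% FBS OPTI-MEM.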
TGFb SMAD3 inh: qHTS for Inhibitors of TGF-b; HepG2 CAGA-GFP TGF-b/SMAD3 reporter, GFP fluorescence, 18 h; TGF-beta stimulated, 500 pg/mL final; Potency, µM (series often up to 46.1 µM), inactives show top-dose activity, negative = inhibition, hits mostly inhibitors; 1.2% of 410,000 active; AID 588855, 2011; note: % is set by controls: 0 for no effect and ±100 for the full control effect; nearly all actives have a fitted effect of over 65% in size
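HEPG2 CAGA-GFP cells (1000/well, DMEM with 1% FBS) were pre-incubated 2 h at 37 degrees C, given compound by pin tool, then stimulated with TGF-beta at 500 pg/mL final for 18 h before per-cell GFP fluorescence imaging.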
HepG2 tox-1: qHTS for Inhibitors of TGF-b: Cytotox Counterscreen. 0.76% of 410,000 active. Potency, µM (doses to about 46.1 µM), for inactives: at the top dose activity change, negative = cytotoxicity, most hits filed as cytotoxic. HepG2 CAGA-GFP viability, ATP luminescence, 18 h. AID 588856, 2011
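CellTiter-Glo luminescence gave cytotoxicity after 18 hours at 37 degrees C. The cells were HepG2 CAGA-GFP in 1% FBS DMEM, stimulated with 500 pg/mL TGF-beta after compound addition. %Activity was normalised to no-cell wells (complete cell-killing) and DMSO (no toxicity), and curves were fitted and classified.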
A549 viability: Nrf2 qHTS screen for inhibitors: counterscreen for cytotoxicity. Potency, µM (top dose mostly 46 µM), without a hit: at the highest dose activity change, negative = cytotoxicity, most hits filed as inhibitors. A549 ARE-Fluc cells, CellTiter-Fluor viability, 18-24 h. 0.16% of 390,000 active; note: % is set by controls: 0 for no effect and ±100 for the full control effect
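A549 ARE-Fluc cells in 5% FBS OPTI-MEM, 5000 cells/well, rested 2 h then exposed to compounds in concentration-response for 18-24 h at 37 °C. Viability by CellTiter-Fluor fluorescence (Ex 405/Em 525) after 30 min; luciferase luminescence (BugLite, 15 min, RT) read afterwards.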
TGFb CAGA inh: qHTS for Inhibitors of TGF-b: Confirmation of Cherry Picks | 63% of 1,600 active | HepG2 CAGA-GFP TGF-b reporter, GFP fluorescence, 18 h; cells stimulated with TGF-beta, 500 pg/mL | Potency, µM (titrated, usually from 46.1 µM), inactives show top-dose activity, negative = inhibition, most hits filed as inhibitors | shares compounds with TGFb SMAD3 inh; note: % is set by controls: 0 for no effect and ±100 for the full control effect; nearly all actives have a fitted effect of over 65% in size
HepG2 tox-2: qHTS for Inhibitors of TGF-b: Cytotox Counterscreen for Cherry Picks; shares compounds with TGFb SMAD3 inh; HepG2 CAGA-GFP viability, ATP luminescence, 18 h; cells stimulated with TGF-beta, 500 pg/mL; 27% of 1,600 active; Potency, µM (top dose mostly 46.1 µM), inactives show at the highest dose activity, negative = cytotoxicity, usual class: inhibitors; note: % is set by controls: 0 for no effect and ±100 for the full control effect; nearly all actives have a fitted effect of over 70% in size
TGFb CCL64 inh: qHTS for Inhibitors of TGF-b: CCL64 Cells Orthogonal Assay for Cherry Picks | shares compounds with TGFb SMAD3 inh | CCL64 CAGA-GFP reporter, TGF-b stimulated, GFP fluorescence, 18 h | Potency, µM (highest dose often 46.1 µM), without a hit: top-dose activity, negative = inhibition, actives largely listed as inhibitors | 41% of 1,600 active; note: nearly all actives have a fitted effect of over 65% in size
COP TGFb inh: qHTS for Inhibitors of TGF-b: Hit Validation in HepG2 Cells using COP promoter; shares compounds with TGFb SMAD3 inh; HepG2 COP-GFP TGF-b reporter, GFP fluorescence, 18 h; cells stimulated by added recombinant TGF-beta; Potency, µM (top dose mostly 46.1 µM), inactives show at the top dose activity, negative = inhibition, usual class: inhibitors; 3% of 1,600 active; AID 720537, 2013; note: nearly all actives have a fitted effect of over 70% in size
Numbers without * were called inactive; ? = inconclusive; . = no result shown. In the library only some 3.6% were active in any assay of this set; here they are far more common. Calls come from the whole dose curve; as a rule, active = well fitted curve in the direction sought with a large enough effect; inconclusive = small, poorly fitted or top-dose-only effect, or another doubt; inactive = no such curve, though single readings can be large; an effect the other way counts as inactive or inconclusive. Potency is the fitted concentration of half-maximal effect.

SMILES | Nrf2 ARE act | Nrf2 block | TGFb SMAD3 inh | HepG2 tox-1 | A549 viability | TGFb CAGA inh | HepG2 tox-2 | TGFb CCL64 inh | COP TGFb inh
C[C@H](CO)N1C[C@H](C)[C@@H](CN(C)S(=O)(=O)c2ccc(Cl)cc2)Oc2ccc(NS(=O)(=O)c3ccccc3)cc2CC1=O | 3% | -9% | 4.5µM* | 3% | 2% | ? | -11% | ? | 40%
CCC(C)Oc1cc(-c2ccnc(Nc3cccc(Cl)c3)n2)ccn1 (centres undefined) | -3% | ? | 7.1µM* | 2% | -5% | 5.8µM* | ? | 6.5µM* | 42%
O=C(Oc1ccc(Cl)c2cccnc12)c1ccco1 | ? | -27% | 8.9µM* | -52% | -6% | -2% | -15% | 22% | 4%
COc1cc(/C=N/NC(=O)c2c(C)nnn2-c2nonc2N)ccc1O | 0% | -2% | -12% | 0% | 13% | . | . | . | .
O=C(N/N=C/c1ccc([N+](=O)[O-])o1)C(=O)Nc1ccc(C(=O)O)cc1 | 0% | 5% | 2% | 4% | -7% | . | . | . | .
Cc1oc(-c2ccccc2)cc1C(=O)Nc1cccc(/C=C\C(=O)O)c1 | 6% | -14% | 0% | -27% | 1% | . | . | . | .
CC(C)(C)c1ccc(S(=O)(=O)N2CCC(c3nc4ccc(Cl)cc4[nH]3)CC2)cc1 | 4% | 16µM* | 20µM* | -28% | ? | 16µM* | ? | ? | 46%
COC(=O)c1[nH]c2ccc(C)cc2c1NC(=O)CN1CCC(C)CC1 | 0% | ? | -2% | -15% | -18% | . | . | . | .
CC(C)C(=O)Nc1ccc([N+](=O)[O-])cc1Br | 0% | -3% | 0% | 6% | 0% | . | . | . | .
O=C(CN1CCN(C(=O)c2ccco2)CC1)Nc1ccccc1-c1ccccc1 | -1% | ? | -6% | -34% | -5% | . | . | . | .
CCOc1ccc(CCN2C(=S)N([C@@H](CC(C)C)CN3CCC[C@@H]3CN3C(=S)NC[C@@H]3Cc3ccccc3)C[C@@H]2Cc2ccc(O)cc2)cc1 | -1% | . | 7.9µM* | -16% | . | ? | ? | ? | 27%
C/C(=N\NC(=O)c1ccccc1-n1cccc1)c1ccccn1 | 0% | . | 14µM* | -36% | . | 10µM* | ? | ? | 21%
Cc1ccc(S(=O)(=O)NC(C)(C)CSc2nncn2C)cc1 | -1% | 9% | -9% | -5% | 0% | . | . | . | .
COc1cc(NC(=O)Cn2ncc3c(=O)oc4ccccc4c32)cc(OC)c1OC | 0% | -9% | -7% | -5% | -1% | . | . | . | .
